Laboratory results as given in the supplement of paper PMC6555819.

Key:
Assay in all cases: PBM binding z-score (relative to random genomic background probes); higher = stronger binding; sequences stand for … in GC…GCGATTGACAGCGTAGAATGAAGG
[1] = tested on: FXR:RXRa (NR concentration 270 nM, RXRa partner concentration 90 nM)
Outline: (§1)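 Antibodies against each partner of ligand-free nuclear receptor dimers (one per run) detected binding on custom Agilent 4×180K protein-binding microarrays after 1 h incubation. The double-stranded probes had 34-nt variable regions carrying direct-repeat seeds, single-nucleotide variants, half-site ablations and random human genomic background sequences. Binding z-scores, from regression-normalized fluorescence, use the random background probes as reference.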

[2] = tested on: LXRa:RXRa (NR concentration 270 nM, RXRa partner concentration 90 nM)
Outline: as §1

[3] = tested on: LXRa homodimer (NR concentration 270 nM)
Outline: as §1

[4] = tested on: LXRb:RXRa (NR concentration 270 nM, RXRa partner concentration 90 nM)
Outline: as §1

[5] = tested on: LXRb homodimer (NR concentration 270 nM)
Outline: as §1

[6] = tested on: PPARa:RXRa (NR concentration 270 nM, RXRa partner concentration 90 nM)
Outline: as §1

[7] = tested on: PPARg:RXRa (NR concentration 180 nM, RXRa partner concentration 90 nM)
Outline: as §1

[8] = tested on: PPARg:RXRa 270nM:90nM, anti-RXR (NR concentration 270 nM, RXRa partner concentration 90 nM)
Outline: as §1

[9] = tested on: PPARg:RXRa 30nM:10nM, anti-RXR (NR concentration 30 nM, RXRa partner concentration 10 nM)
Outline: as §1

[10] = tested on: PPARg:RXRa 90nM:30nM, anti-RXR (NR concentration 90 nM, RXRa partner concentration 30 nM)
Outline: as §1

[11] = tested on: PPARg:RXRa DBDmut IVT, anti-RXR (DBD mutation: RXRa K156A/R161A, NR concentration 270 nM, RXRa partner concentration 90 nM)
Outline: as §1

[12] = tested on: PPARg:RXRa IVT, anti-PPARg (NR concentration 270 nM, RXRa partner concentration 90 nM)
Outline: as §1

[13] = tested on: PPARg DBDmut:RXRa IVT, anti-PPARg (DBD mutation: PPARg1 K132A/R137A, NR concentration 270 nM, RXRa partner concentration 90 nM)
Outline: as §1

[14] = tested on: PPARg DBDmut IVT, anti-PPARg (DBD mutation: PPARg1 K132A/R137A, NR concentration 270 nM)
Outline: as §1

[15] = tested on: PPARg homodimer (NR concentration 180 nM)
Outline: as §1

[16] = tested on: PXR:RXRa (NR concentration 270 nM, RXRa partner concentration 90 nM)
Outline: as §1

[17] = tested on: PXR homodimer (NR concentration 270 nM)
Outline: as §1

[18] = tested on: RARa:RXR (NR concentration 270 nM, RXRa partner concentration 90 nM)
Outline: as §1

[19] = tested on: RARa homodimer (NR concentration 270 nM)
Outline: as §1

[20] = tested on: RARb:RXRa (NR concentration 270 nM, RXRa partner concentration 90 nM)
Outline: as §1

Sequence	PBM binding z-score [1]	PBM binding z-score [2]	PBM binding z-score [3]	PBM binding z-score [4]	PBM binding z-score [5]	PBM binding z-score [6]	PBM binding z-score [7]	PBM binding z-score [8]	PBM binding z-score [9]	PBM binding z-score [10]	PBM binding z-score [11]	PBM binding z-score [12]	PBM binding z-score [13]	PBM binding z-score [14]	PBM binding z-score [15]	PBM binding z-score [16]	PBM binding z-score [17]	PBM binding z-score [18]	PBM binding z-score [19]	PBM binding z-score [20]
AGTCAAAGTTCACTAGGTAACGTGAGATTCAGCT	4.64	4.79	2.64	2.71	0.742	4.57	7.14	6.33	3.41	5.47	2.52	4.98	1.48	1.01	2.06	3.61	1.97	2.87	0.41	4.72
GGAACGAGGGTAAAGTTGATAGCATCTGTCGACG	0.472	0.494	-0.531	0.361	-0.696	3.37	5.63	6.72	4.9	7.39	2.48	2.91	0.376	-0.666	0.544	0.0856	-0.214	0.287	-0.126	0.952
GCATATCGGTAATACAAGGTGAAAGTCCGATTGT	0.694	0.4	0.294	0.243	-0.333	0.84	0.415	0.8	0.385	0.634	0.472	0.945	0.308	0.208	0.544	0.155	0.188	0.793	0.00157	0.541
CGAATTAGGTCATTGACAGGACAGTGAATAGTAA	4.67	3.39	0.61	2.55	0.269	4.89	6.83	6.02	3.62	5.68	8.21	7.99	4.24	2.12	2.32	1.77	0.55	2.57	0.994	3.73
TTACAAAGGTGAAGGTCGTTGATCCCTCTGTAGA	3.61	2.92	0.147	2.33	-0.453	3.81	3.92	4.48	2.28	4.11	2.62	3.97	0.246	0.134	1.47	2.32	0.241	2.74	0.198	3.56
TCTCGGAGGACACGACGGTCAGAGCTTTCCAGAG	0.205	0.0184	-0.415	-0.277	-1.16	0.197	-0.0353	0.515	1.6	1.3	1.2	0.00965	-1.14	-0.952	-0.596	-0.328	-0.626	-0.317	-0.599	1.91
TCTAGGAGGCCAGAGGGTCACTCAAGAGGTACGG	1.5	0.891	-0.426	0.559	-1.15	2.65	1.87	3.02	2.76	2.99	1.84	1.03	-0.0331	-0.364	0.662	1.42	-0.35	2.08	-0.215	2.58
AGGCAAAGTTCACTAGGTAACGTAAGATTCAGCT	5.31	5.15	2.57	3.12	0.881	4.61	6.33	6.04	2.78	5.21	2.96	4.77	1.25	1.49	3.61	4.02	2.73	2.94	1.73	4.61
GCTATTAGTTGAAAGGGCAGCCGAATGATTCTCG	0.117	0.132	-0.239	0.0989	-0.467	1.69	1.92	3.53	1.46	3.05	0.343	0.268	-0.735	-0.14	0.871	0.09	0.28	0.515	0.871	1.78
CAAACTAGGTCACCAAAGGTCAAAGTCGAATGAC	7.53	8.61	8.25	7.82	3.21	6.74	10.1	8.27	6.41	8.55	8.22	9.1	3.38	2.17	3.38	6.88	2.28	7.52	3.8	5.85
AATACAGCGTCATCGTAGGCCAGAGTACGCACAG	-0.326	-0.432	-0.689	-0.757	-0.269	-0.355	0.716	-0.141	-0.189	-0.519	-0.562	0.0727	0.418	-0.309	-0.333	-0.367	-0.167	-0.0509	-0.571	-0.182
ATCGAAAGGTCGACGAGGCGAGTATACACCGTTT	3.59	3.38	0.0627	2.5	0.404	4.27	2.48	2.74	0.711	1.71	0.214	1.62	0.933	1.13	1.44	2.47	0.0107	3.26	0.0419	3.84
GTACCAAGGTGAATAGGTCGTCGATGAGTAGGCG	0.785	0.833	-0.158	0.527	-0.663	2.45	1.5	1.81	0.196	1.18	1.91	2.77	-0.404	-0.279	0.976	0.807	-0.119	1.9	0.0363	2.18
TAGCCTAGTTCATTGGGCCAGTATAGTACGCATC	-0.0548	0.147	-0.141	0.139	-0.687	0.81	0.461	0.538	-0.446	0.253	1.48	1.68	-0.38	-0.291	-0.325	0.756	0.651	-0.0581	-0.777	1.17
GGTTGTAGATCAAGGTTAAGAAAGACTAAGCTAA	0.73	1.3	0.323	1.19	0.361	1.5	0.938	1.63	0.752	1.31	0.74	1.03	0.337	0.177	1.28	0.988	0.866	1.16	1.7	1.17
CAGCCTAGGTCAGGGCCACTATAGGAGGAACGTT	1.85	1.24	-0.48	0.816	-0.559	2.18	1.36	1.27	-0.111	0.592	1.2	1.84	-0.722	-1.19	0.834	0.356	-0.684	0.936	-0.384	3.44
AGGCAAAGTTCAGGACGAGGTAACGTAAAGCACG	4.22	3.64	1.15	1.9	0.202	3.37	3.33	4.04	1.44	3.05	-0.11	1.19	0.287	-0.24	2.28	2.89	1.59	2.82	1.16	4.26
TCGAGTAGGTTAAGGGCATTCAGAATGGCGTCGA	0.969	1.02	-0.302	0.27	-1.02	1.75	1.68	2.85	1.35	2.37	2.73	2.37	-0.645	-1.04	0.261	0.999	0.373	0.821	-0.417	2.03
TCTTGTAGATCAGCAGGTTAAGTAAGCTGGCCAA	0.169	0.366	-0.23	0.424	-0.524	0.865	-0.624	1.25	2.73	2.04	1.65	0.766	-0.114	-0.0421	0.0118	0.266	-0.355	0.553	-0.134	0.298
GCATATATGTAATACAAGGTGAAAGTCCGATTGT	0.416	0.403	0.269	0.457	0.00515	1.08	1.35	0.83	0.428	0.72	1.6	1.75	0.651	0.705	0.207	0.156	0.0966	1.35	0.0285	0.445
GCTTACGGGTCGAAGGTTATAGCATGAATAGAAT	2.01	2	-0.187	2.51	-0.371	4.36	6.66	6.7	4.94	6.88	0.529	2.66	0.973	0.687	1.39	2.65	-0.142	3.79	-0.0107	1.49
ATCTCTAGGTAAAGTTCAGTGAGAGATCGATAGA	1.25	1.82	1.42	0.981	0.57	2.42	3.37	3.95	2.06	3.46	2.11	2.62	1.04	0.672	1.57	1.77	1.52	1.01	0.975	2.58
CTCGAAAGGTCGGTGGAGGTGAGTATACGGATAA	2.34	1.77	-0.129	1.41	-0.0636	2.82	0.577	1.22	0.0571	0.88	0.0934	0.827	1.01	-0.175	1.03	2.39	-0.0117	2.63	0.0288	2.89
ACAGACAGGTGGTGAAGGTAACTCAGGCTATCAT	-0.0169	-0.306	-0.324	-0.0742	-0.476	-0.288	0.473	-0.194	-0.095	-0.321	-0.597	0.0629	-0.371	-0.55	0.0722	-0.271	0.0248	-0.15	0.517	-0.142
CCTCGGAGTACAACAGGAGGTCAGAGCTGCCAGA	0.85	1.93	1.79	1.35	-0.438	1.92	0.371	0.479	-0.324	-0.0827	0.161	0.257	-0.9	-1.14	1.18	2.19	0.607	2.23	0.843	2.06
TCTATTAGTGGAAGGGCAACCGACGAGTCCGTTT	0.67	0.688	0.218	0.807	0.57	0.716	0.0931	1.91	3.26	2.56	2.03	0.68	0.155	-0.147	0.597	0.698	0.821	0.778	0.46	1.59
GCTTACGGGTCAAAGGTTATAGAATGAATAGAAT	7.46	6.03	0.9	5.71	0.667	7	11.4	9.46	10.1	10.7	4.71	5.44	1.37	1.09	1.73	6.07	0.466	8.42	0.715	4.59
AGAACGAGGGCAATGAATTGATAGCACGGGTGGC	0.314	0.102	-0.259	0.0164	-0.479	1.32	1.27	0.732	0.112	0.346	3.39	2.58	0.112	-0.0881	-0.139	0.372	0.123	0.568	0.175	2.01
ACAGACAGGTGATGAAGGTCACTCAGGCTATCAT	1.77	2.17	0.813	1.96	0.00655	2.75	1.62	1.8	0.565	1.21	0.771	1.97	0.688	0.177	2.08	2.81	2.02	2.83	0.664	3.03
